# TEAD-YAP inh: TEAD-YAP interaction inhibition, primary screen, TEAD-YAP interaction inhibitor project, luminescence, HEK-TIYL cells; inhibition, % at 9.12 µM; 640,000 compounds, 1.4% hits; TEAD-Gal4/YAP UAS-luciferase luminescence; AID 1259422, 2018; in the data active means inhibition above about 32%;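 further: 0% = median of test compound wells and 100% = reference inhibitor wells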
# FBW7 act: FBW7 E3 ligase activators, primary screen, biochemical, AlphaScreen, human. F-box/WD repeat-containing protein 7 (Homo sapiens), Q969H0. AlphaScreen FBW7–phospho-cyclin E peptide binding, activator screen. normalized activity (activation), % at 26.1 µM. 650,000 compounds, 0.13% hits. AID 1259310, 2017; in the data active means normalized activity above about 1.9%;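 further: purified mutant Fbw7 with reduced substrate affinity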
# MITF inh: MITF inhibitors, primary screen, biochemical, AlphaScreen, human | Microphthalmia-associated transcription factor (Homo sapiens), O75030 | inhibition, % at 2.6 µM | 650,000 compounds, 0.91% hits | AlphaScreen MITF homodimerization, bead proximity signal; in the data active means inhibition above about 50%;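 further: 0% = vehicle wells with protein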
# GPR151 activ: activators of human GPR151, primary screen, cell-based, PathHunter beta-arrestin, luminescence; PathHunter beta-arrestin GPR151 cells; 650,000 compounds, 1% hits; G-protein coupled receptor 151 (Homo sapiens), Q8TDV0; AID 1508602, 2020; activation, % at 11.2 µM; in the data active means activation above about 4.9%;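 further: 0% = median of compound wells and 100% = cells with positive control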
# * = called active by the depositor; ! = not active in a repeat. An excerpt weighted towards active compounds, which were near 3.5% of everything screened.
SMILES,TEAD-YAP inh,FBW7 act,MITF inh,GPR151 activ
CC(C)OCc1cc(CN2CCCCC2)c(O)c2ncccc12,86.4*,-1.2,104.5*,-0.8
COc1cc(Nc2cc(Nc3ccccn3)ncn2)cc(OC)c1OC,-10.4,-0.2,18.2,0.3
O=C(c1ccc(S(=O)(=O)c2ccc(Br)cc2)c([N+](=O)[O-])c1)N1CCCCC1,36.8*,0.3,8.9,-1.3
CC(C)(C)c1cc(-c2nc3ccccc3[nH]2)n[nH]1,95.8*,-0.1,-1.5,-10.4
CC1CCN(Cc2cc(Cl)c(O)c3ncccc23)CC1,84.8*,-0.2,98.1*,0.7
CC1=C(C(=O)NC2CCCC2)C2(CCCCCC2)OC1=O,-1.5,0.1,17.8,-0.2
CN1C(=O)/C(=C/c2ccc(SCc3ccco3)o2)SC1=S,-17.6,-0.9,56.9*,0.2
C#CCN(CC#C)c1ccc(Cl)cc1,0.7,-0.1,-4.8,0.4
COc1cccc(Nc2cc(C)nc3ccc(Cl)cc23)c1,43.7*,-0.1,8.0,0.0
O=C(NCc1cccnc1)c1ccnc(NCc2ccc3c(c2)OCO3)c1,-1.9,0.1,18.0,4.2
CCOC(=O)C1C(=O)C=C(c2cccc(NS(C)(=O)=O)c2)CC1c1ccccc1C (configuration not stated),2.8,0.2,10.9,-1.4
FC(F)(F)CNc1ccc(-c2ccc3c(c2)OCO3)cn1,-65.4,-0.2,12.8,-0.6
Cc1cc2ncn(CCC(=O)NC3CCCC3)c2cc1C,-1.4,-0.1,-2.7,0.5
Cc1cccc(N2CCN(C(=O)c3ccc(S(=O)(=O)c4ccc(F)cc4)c([N+](=O)[O-])c3)C(C)C2)c1 (configuration not stated),54.4*,-0.1,14.4,3.4
OCC1CCCN1c1nc(Nc2ccccc2)c2ncn(-c3ccsc3)c2n1 (configuration not stated),36.0*,-0.1,3.3,-0.7
c1ccc2[nH]c(CNc3nc(Nc4ccncc4)nc4c3ncn4-c3ccsc3)nc2c1,84.7*,-0.3,4.6,-2.8
Nc1cccc(-c2ncc(C(=O)NCc3ccccc3)s2)c1,3.2,0.1,10.8,0.6
CCOc1ccc(/C(O)=C2/C(=O)C(=O)N(CCN(CC)CC)C2c2ccc(Cl)cc2)cc1C (configuration not stated),6.9,-0.2,1.1,-0.8
CC1(C)CC(=O)C([N+](=O)[O-])=C(NCc2ccccc2)C1,2.0,0.2,1.2,-0.2
COc1cccc2c1OC(c1ccccc1Cl)N1N=C(c3ccc(C)o3)CC21 (configuration not stated),43.7*,0.0,2.8,-0.7
Cc1nc2cc(-c3ccccc3)nn2c(N)c1-c1ccccc1,36.6*,0.0,10.4,-2.9
CC(C)c1cc(C(=O)Nc2ccc(F)cc2)nn1-c1nc2ccccc2s1,-7.3,-0.1,33.7,1.0
CC(C)N1C(C)CC(O)N1C(=O)c1ccncc1 (configuration not stated),11.0,0.1,12.7,0.4
CN(C)c1ccc(/C=C2\NC(=S)NC2=O)cc1[N+](=O)[O-],-16.0,-0.2,71.4*!,0.8
O=C(Cc1cn(-c2ccc(Oc3ccccc3)nn2)c2ccccc12)NCCOc1ccccc1,-11.9,0.1,13.6,2.7
SMILES,TEAD-YAP inh,FBW7 act,MITF inh,GPR151 activ
CCOc1cccc(C(=O)Nc2ccc3c(c2)OCCO3)c1,57.7*,0.1,2.2,-6.1
CCn1c(=O)c2c(nc3n(CC)c(C)cn23)n(C)c1=O,6.9,0.0,-2.8,0.7
CC(C)Nc1cc(N2CCOCC2)c2noc3c2c1C(=O)c1ccccc1-3,21.4,-0.6,56.3*,1.3
Cc1cc(C)c(NS(=O)(=O)c2ccc3[nH]c(=O)oc3c2)c(C)c1,4.6,6.3*,13.6,-0.6
CCCN1C(=O)C(O)(CC(=O)c2ccccc2OC)c2cc(Br)ccc21 (configuration not stated),8.4,0.1,6.6,-0.2
COc1ccc(OS(=O)(=O)c2cc(OC)ccc2OC)cc1,49.8*,-0.1,-1.6,-0.9
CC1=NN(c2nc3ccccc3[nH]2)C(=O)C1CCC(C)C (configuration not stated),73.2*,-0.6,31.1,-1.6
Cc1cc(/C=N/Nc2nc3ccccc3s2)c(C)n1C1CC1,57.4*,-0.1,15.6,-0.7
O=C1C(=O)N(CCN2CCOCC2)C(c2cccs2)/C1=C(/O)c1ccc(F)cc1 (configuration not stated),-5.1,-0.1,5.0,-1.4

# Assay outcomes as filed in PubChem BioAssay.
